In PubChem BioAssay (EPA / NIEHS):
Where “and” joins values, the source holds several entries; their conditions need not be identical. Equal entries are not always repeated. Inconclusive results are not listed. The source holds several records for some structures; these can differ, active in one and inactive in another. Calls of active or inactive are those of the source. How the source made its calls: active means hit-call score of the fitted dose curve at least 0.9, where 1 is the maximum; inconclusive means response in the unintended direction; inactive means score below 0.9.

Assay: Tanguay_ZF_120hpf_ActivityScore_legacy: (Legacy) Oregon State University Tanguay Lab 120 Hour Post-fertilization zebrafish Assay Score for Activity (AID 2283742);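 on AC50: dechorionated Tropical 5D wild-type zebrafish embryos held singly per well; static exposure from 6 hpf until 120 hpf at 28 °C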
In short: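 Dechorionated Tropical 5D embryos, one per well from 6 hpf, statically exposed to 120 hpf at 28 °C in 0.64% DMSO. Mortality and malformations scored binary by brightfield microscopy; activity score combines 18 endpoints, fitted positively versus DMSO.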

| SMILES | AC50 | outcome |
| --- | --- | --- |
| CCCOC(=O)c1ccc(C(=O)OCCC)nc1 | 3.83 µM (active) |  |
| O=C(c1ccccc1)C1CCCCC1 |  | inactive |
| CSC(=O)c1cccc2nnsc12 |  | inactive |
| CCCN(CCC)C(=O)SCC |  | inactive |
| COCCO |  | inactive |
| CCC(C)OC(=O)N1CCCCC1CCO (configuration not stated) |  | inactive |
| CCN(Cc1c(F)cccc1Cl)c1c([N+](=O)[O-])cc(C(F)(F)F)cc1[N+](=O)[O-] |  | inactive |
| Cc1nn(C)c(Oc2ccccc2)c1C=NOCc1ccc(C(=O)OC(C)(C)C)cc1 | 2.45 µM (active) |  |
| CCN(CC)C(=O)c1cccc(C)c1 |  | inactive |
| O=C(Nc1ccc([N+](=O)[O-])cc1Cl)c1cc(Cl)ccc1O |  | inactive |
| O=C(c1ccc(O)cc1O)c1ccc(O)cc1O |  | inactive |
| N[C@@H](Cc1cc(I)c(Oc2ccc(O)c(I)c2)c(I)c1)C(=O)O | 0.287 µM (active) |  |
| OB(O)O |  | inactive |
| C#CCOC(=O)[C@@H](C)Oc1ccc(Oc2ncc(Cl)cc2F)cc1 |  | inactive |
| CCCCC(CC)COC(=O)c1ccccc1C(=O)O (configuration not stated) |  | inactive |
| CC(C)(C)[C@@H](O)[C@@H](Cc1ccc(Cl)cc1)n1cncn1 |  | inactive |
| O=C(O)C1(C(=O)Nc2ccc(Cl)cc2Cl)CC1 | 19.6 µM (active) |  |
| CCOC(=O)C(C)Oc1ccc(Oc2cnc3cc(Cl)ccc3n2)cc1 (configuration not stated) |  | inactive |
| CC(C)CCCCCCc1ccc(O)cc1 |  | inactive |
| CC(C)(c1ccc(O)cc1)c1ccc(O)cc1 | 45 µM (active) and 33.6 µM (active) and 35.6 µM (active) |  |
| S=C(S)NCCNC(=S)S.[Mn+2].[S-]C([S-])=NCCN=C([S-])[S-].[Zn+2] | 0.00112 µM (active) | inactive |
| CCCCCCC(C)OC(=O)COc1nc(F)c(Cl)c(N)c1Cl (configuration not stated) |  | inactive |
| S=C([S-])NCCNC(=S)[S-].[Mn+2] |  | inactive |
| O=C(O)c1ccccc1 |  | inactive |
| c1ccc(Nc2ccccc2)cc1 | 30.3 µM (active) |  |
| C=CCOC(Cn1ccnc1)c1ccc(Cl)cc1Cl (configuration not stated) | 11.7 µM (active) |  |

Assay: ArunA_CellTiter_hNC: Viability Assessment in the ArunA Biomedical's Oris Neural Crest (hNC) Cell Migration Assay (AID 2283752)
In short: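 Human H9-derived neural crest stem cells were plated at 60,000 per well on Matrigel in growth medium with LIF and bFGF, incubated 16 h at 37C, then exposed to chemical for 72 h. Viability was read with CellTiter Aqueous One as loss of signal versus DMSO.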

| SMILES | AC50 | outcome |
| --- | --- | --- |
| N[C@@H](Cc1cc(I)c(Oc2ccc(O)c(I)c2)c(I)c1)C(=O)O | 33 µM (active) |  |
| CC(C)CCCCCCc1ccc(O)cc1 | 5.59 µM (active) |  |
| CC(C)(c1ccc(O)cc1)c1ccc(O)cc1 |  | inactive |
| S=C(S)NCCNC(=S)S.[Mn+2].[S-]C([S-])=NCCN=C([S-])[S-].[Zn+2] | 9.92 µM (active) |  |

Assay: ArunA_CellTiter_hNP: Viability Assessment in the ArunA Biomedical's Oris Neural Crest (hNC) Cell Migration Assay (AID 2283753)
Description: ArunA_CellTiter_hNP is a cell-based, single-readout assay that uses human H9-derived neuroprogenitor stem cells (hNP1).Measurements were taken 72 hours after chemical dosing in a 96-well plate.ArunA_CellTiter_hNP is an assay component measured from the ArunA_CellTiter_hNP assay. It is designed to make measurements of viability, a form of viability reporter, as detected with fluorescence intensity signals by HCS Fluorescent Imaging technology. Data from the assay component ArunA_CellTiter_hNP was analyzed at the endpoint, ArunA_CellTiter_hNP, in the positive analysis fitting direction relative to DMSO as the negative control and baseline of activity. Using a type of viability reporter, loss-of-signal activity can be used to understand the viability. To generalize the intended target to other relatable targets, this assay endpoint is annotated to the cell cycle intended target family, where the subfamily is cytotoxicity.
To assess the hNP and hNC migration and cell titer endpoints, 60,000 cells per well were plated onto Matrigel in basal growth medium with LIF and bFGF in a 96-well plate format. Plates were incubated for 16 h at 37C followed by a 72 h exposure to chemical in the test medium. For the migration endpoints, cells were seeded and incubated in presence of 'seeding stoppers' to prevent cell migration and growth into the detection zone. At the beginning of chemical exposure, stoppers were removed, and growth medium was replaced with test medium. In the case of the stopper control wells, stoppers remained in place following replacement of growth medium with test medium. Following 72 -h exposure to the test medium, cells were stained at 37C for 30-60 min with calcein-AM. Cell viability in the detection zone was quantitated using a Flexstation3 microplate reader (ex494 nm/em 517 nm). Corresponding cell titer endpoints were assessed for the hNP and hNC cells using the Promega CellTiter Aqueous One Solution Cell Proliferation Assay (Cat no. G3581; CellTiter 96). Finally, to gain insight into the mechanisms by which cells migrate into the detection zone, Ki-67 expression was quantified for 10 additional chemicals in the hNP and hNC systems. Additionally, cytochalasin D was used as a positive control to inhibit cell migration. Supplementing the AB2 Basal Medium: 1. Decontaminate the external surfaces of all supplement vials and the medium bottle with ethanol or isopropanol. 2. Aseptically open each supplement vial and add the amount indicated below to the basal medium with a pipette. To make 100 ml of complete medium: AB2 Neural Medium 96 mL, ANS Supplement 2 mL, bFGF (50 ug/mL) 40 uL, LIF (10 ug/mL) 100 uL, L-Glutamine (200 mM) 1 mL, Penicillin (5,000 U/mL)/ Streptomycin (5,000 ug/mL) 1 mL. 3. Supplemented medium should be stored at 2-8C, protected from light. […]

| SMILES | outcome | AC50 |
| --- | --- | --- |
| N[C@@H](Cc1cc(I)c(Oc2ccc(O)c(I)c2)c(I)c1)C(=O)O | inactive |  |
| CC(C)CCCCCCc1ccc(O)cc1 |  | 9.76 µM (active) |
| CC(C)(c1ccc(O)cc1)c1ccc(O)cc1 | inactive |  |
| S=C(S)NCCNC(=S)S.[Mn+2].[S-]C([S-])=NCCN=C([S-])[S-].[Zn+2] |  | 83.4 µM (active) |

Assay: ArunA_Migration_hNC: ArunA Biomedical's Oris Neural Crest (hNC) Cell Migration Assay (AID 2283755)
In short: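 Human H9-derived neural crest stem cells, 60,000/well on Matrigel, 16 h at 37C, then 72 h chemical exposure after seeding-stopper removal. Migration into detection zone read as calcein-AM fluorescence (ex494/em517), relative to DMSO.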

| SMILES | AC50 | outcome |
| --- | --- | --- |
| N[C@@H](Cc1cc(I)c(Oc2ccc(O)c(I)c2)c(I)c1)C(=O)O | 56.2 µM (active) |  |
| CC(C)CCCCCCc1ccc(O)cc1 | 4.41 µM (active) |  |
| CC(C)(c1ccc(O)cc1)c1ccc(O)cc1 |  | inactive |
| S=C(S)NCCNC(=S)S.[Mn+2].[S-]C([S-])=NCCN=C([S-])[S-].[Zn+2] | 50 µM (active) |  |

Assay: ArunA_NOG_NucleusCount: ArunA Biomedical's Neurite Outgrowth (NOG) Assay for Nucleus Count (AID 2283756)
In short: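 Human H9-derived differentiated neurons were exposed for 48 h right after seeding. Hoechst-stained nuclei gated by size and intensity were counted by automated high-content imaging as viable neurons. Loss of signal vs DMSO.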

| SMILES | outcome |
| --- | --- |
| N[C@@H](Cc1cc(I)c(Oc2ccc(O)c(I)c2)c(I)c1)C(=O)O | inactive |
| CC(C)(c1ccc(O)cc1)c1ccc(O)cc1 | inactive |
| S=C(S)NCCNC(=S)S.[Mn+2].[S-]C([S-])=NCCN=C([S-])[S-].[Zn+2] | inactive |
